Measurements reported in PubChem BioAssay (NCATS).
Records with an inconclusive call do not appear. Activity calls are given as the source filed them. Calls come from the whole dose curve; as a rule, active = well fitted inhibition curve with a large enough effect; inconclusive = small, poorly fitted or top-dose-only effect, or effect the other way; inactive = flat fitted curve, though single readings scatter. Bridge positions count the residues as written; N and C are the ends. Square brackets hold non-standard residues; d marks the D form. Peptide text beside a SMILES is read from it. hArg = N=C(N)NCCCC[C@H](N)C(=O)O; Mpa = O=C(O)CCS

These compounds were tested against ATP-dependent 6-phosphofructokinase (Trypanosoma brucei brucei) (UniProt O15648) (assay: qHTS Assay to Find Inhibitors of T. brucei phosphofructokinase: hit validation (AID 492961;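 for activity change, negative = inhibition: luminescence reports ADP formed as PFK phosphorylates fructose-6-phosphate with ATP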)). Settings: T. brucei PFK, ADP-Glo luminescence; series mostly up to 51.4 µM; activity change, negative = inhibition: at the top concentration.
Method in brief: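 PFK 1.25 nM, F6P 0.5 mM, ATP 0.1 mM, MgCl2 5 mM, 0.1 M TEA pH 8.0, Tween20 0.01%, BSA 0.1%; 45 min RT. ADP-Glo two-step detection, luminescence. qHTS titration; curve fitting with curve-class categorization.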
% is set by controls: 0 for no effect and ±100 for the full control effect; potency is the fitted concentration of half-maximal effect.

ATP-dependent 6-phosphofructokinase (Trypanosoma brucei brucei), sequence (O15648 whole entry, looked up): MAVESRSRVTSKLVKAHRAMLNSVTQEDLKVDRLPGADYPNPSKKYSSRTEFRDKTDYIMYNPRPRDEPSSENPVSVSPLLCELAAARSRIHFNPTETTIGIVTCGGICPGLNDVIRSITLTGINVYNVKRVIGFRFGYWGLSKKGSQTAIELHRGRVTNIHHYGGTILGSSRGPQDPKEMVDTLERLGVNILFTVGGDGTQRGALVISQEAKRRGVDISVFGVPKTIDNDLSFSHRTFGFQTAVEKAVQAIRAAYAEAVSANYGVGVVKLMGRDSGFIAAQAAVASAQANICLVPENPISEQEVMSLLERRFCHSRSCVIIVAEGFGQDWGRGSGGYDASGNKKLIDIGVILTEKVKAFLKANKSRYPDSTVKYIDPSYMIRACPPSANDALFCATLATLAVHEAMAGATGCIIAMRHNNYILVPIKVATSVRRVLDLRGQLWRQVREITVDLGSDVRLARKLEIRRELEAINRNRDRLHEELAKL

SMILES | activity change, negative = inhibition | Potency
CC[C@]1(O)CC[C@H]2[C@@H]3CCC4=CCCC[C@@H]4[C@H]3CC[C@@]21C | -5.25% (inactive) | 
CCOC(=O)NC(O)C(Cl)(Cl)Cl (centres undefined) | 2.82% (inactive) | 
NCc1cccnc1 | 0.779% (inactive) | 
C=CCOC(Cn1ccnc1)c1ccc(Cl)cc1Cl (centres undefined) | -6.55% (inactive) | 
CC(C)NCC(O)c1ccc(N)c(C#N)c1 (centres undefined) | 14.1% (inactive) | 
CN1CCc2cc(Cl)c(O)cc2[C@H]2c3ccccc3CC[C@@H]21 | -4.85% (inactive) | 
C[C@]12Cc3nonc3C[C@@H]1CC[C@@H]1[C@@H]2CC[C@@]2(C)[C@H]1CC[C@]2(C)O | -1.22% (inactive) | 
C[C@]12C=CC(=O)C=C1CC[C@@H]1[C@@H]2CC[C@@]2(C)[C@H]1CC[C@]2(C)O | -7.28% (inactive) | 
C#C[C@]1(O)CC[C@H]2[C@@H]3CCC4=CC(=O)CCC4=C3C=C[C@@]21CC | 2.91% (inactive) | 
CC(C)[N+](C)(CCC(C(N)=O)(c1ccccc1)c1ccccc1)C(C)C | 1.91% [at 24.3 µM] (inactive) | 
CCNc1nc(Cl)nc(NCC)n1 | 3% (inactive) | 
Oc1ccc2[nH]cc(CCCCN3CC=C(c4ccccc4)CC3)c2c1 | -2.05% (inactive) | 
Cc1ncc2n1-c1ccc(Cl)cc1C(c1ccccc1F)=NC2 | 2.78% (inactive) | 
C[N+]1(CCC(C(N)=O)(c2ccccc2)c2ccccc2)CCCCC1 | 4.39% (inactive) | 
CC(Cc1ccccc1)NCc1ccccc1Cl (centres undefined) | -4.69% (inactive) | 
CCC1(CC)C(=O)NC(=O)NC1=O | 1.2% (inactive) | 
CCN(CC)CCOC(=O)C(C)(c1ccccc1)c1ccccc1 | -4.31% (inactive) | 

SMILES | activity change, negative = inhibition | Potency
O=C1NCN(c2ccccc2)C12CCN(CCCOc1ccc(F)cc1)CC2 | -5.75% (inactive) | 
CCNC(=O)NCc1cccc(Cl)c1 |  | 15.8 µM (active)
NC(=O)[C@@H]1CSSCCC(=O)N[C@@H](CCCCN=C(N)N)C(=O)NCC(=O)N[C@@H](CC(=O)O)C(=O)N[C@@H](Cc2c[nH]c3ccccc23)C(=O)N2CCC[C@H]2C(=O)N1 ([Mpa][hArg]GDWPC-NH2; disulfide 1-7) | -17.5% (inactive) | 
Cc1ccc(N=CN(C)C=Nc2ccc(C)cc2C)c(C)c1 | -6.63% (inactive) | 
C[C@H]1C(=O)O[C@@H]2CCN3CC=C(COC(=O)[C@](C)(O)[C@]1(C)O)[C@H]23 | -3.05% (inactive) | 
COc1ccc(CN2CCNCC2)c(OC)c1OC | -0.334% [at 24.3 µM] (inactive) | 
O=C(CCCN1CCC(n2c(=O)[nH]c3ccccc32)CC1)c1ccc(F)cc1 | 2.61% [at 24.3 µM] (inactive) | 
CC[n+]1c(-c2ccccc2)c2cc(N)ccc2c2ccc(N)cc21 |  | inactive
CC(C)(C)OC(=O)c1ncn2c1[C@@H]1CCCN1C(=O)c1c(Br)cccc1-2 | 0% (inactive) | 
COP(=S)(OC)Oc1ccc(Sc2ccc(OP(=S)(OC)OC)cc2)cc1 | -6.48% (inactive) | 
CN1C[C@@H](NS(=O)(=O)N(C)C)C[C@@H]2c3cccc4c3c(cn4C)C[C@H]21 | 6.52% (inactive) | 
Oc1c(Br)cc(Br)cc1Br | 12% (inactive) | 
CCC(=O)O[C@H]1CC[C@H]2[C@@H]3CCC4=CC(=O)CC[C@]4(C)[C@H]3CC[C@]12C | -4.04% [at 24.3 µM] (inactive) | 
CNC(=O)NC(O)C(Cl)(Cl)Cl (centres undefined) | -0.998% (inactive) | 
COCC(=O)N(c1c(C)cccc1C)C(C)C(=O)OC (centres undefined) | -2.15% (inactive) | 
ClC1=C(Cl)C2(Cl)C(CBr)CC1(Cl)C2(Cl)Cl (centres undefined) | -0.0623% (inactive) | 
CNC(=O)Oc1cccc2ccccc12 | -0.794% (inactive) | 
